Compounds with a hit are over-represented: about 8% of the library has one in this group of screens.
KB-V1 cytotox – KB-V1 MDR subline cytotoxicity. actives 3.4% (n = 400,000). Potency, µM (highest dose often 46.1 µM), most hits filed as cytotoxic. AID 1347076. KB-V1 MDR cells viability, CellTiter-Glo, 72 h; also: % is scaled to controls: 0 for no effect and ±100 for the full control effect; nearly all actives have a fitted effect of over 60% in size
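KB-V1 cells (P-gp-expressing MDR subline of KB-3-1) in phenol-red-free DMEM with 10% FBS were exposed to library compounds over a concentration series for 72 h at 37 degrees C. Viability read by CellTiter-Glo luminescence; concentration-effect curves fitted after normalization.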
SW480 rerep – induces DNA re-replication in SW480 colon adenocarcinoma cells; actives 1.8% (n = 340,000); SW480 DNA re-replication, Hoechst DNA content imaging, 48 h; Potency, µM (highest dose often 46.1 µM), inactives show top-dose re-replication activation, usual class: activators; also: % of control where 0% means no effect; nearly all actives have a fitted effect of over 55% in size
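Cells (250 per well) received 23 nL compound or DMSO by pin tool and were kept 48 hr at 37 C, 5% CO2. Nuclei were then stained with Hoechst for 40 min and scanned for DNA content.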
KB-3-1 cytotox – kills parental KB-3-1 adenocarcinoma cells; KB-3-1 viability, CellTiter-Glo ATP luminescence, 72 h; Potency, µM (doses to about 46.1 µM), actives largely listed as cytotoxic; actives 1.4% (n = 400,000); also: % is scaled to controls: 0 for no effect and ±100 for the full control effect; nearly all actives have a fitted effect of over 60% in size
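Luminescent ATP read-out (CellTiter-Glo) measures survival of drug-naive KB-3-1 cells after 72 h compound exposure at 37 °C. Titration series was screened from lowest to highest concentration, with DMSO vehicle plates as background controls.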
HT1080-NT tox – kills 2HG-producing HT-1080-NT fibrosarcoma cells | Potency, µM (doses to about 46.1 µM), for the others: at the highest dose activity, negative = less viability, hits mostly cytotoxic | HT-1080-NT fibrosarcoma viability, CellTiter-Glo ATP luminescence, 48 h | actives 1.6% (n = 360,000);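 also: NT is the 2HG producing partner of a matched IDH1 knockdown line; 0% = DMSO-treated cells and -100% = media-only wells without cells; nearly all actives have a fitted effect of over 55% in size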
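Viability of the 2HG-overproducing fibrosarcoma line after 48 hours of compound exposure at 37 degrees C was determined by luminescence with CellTiter-Glo, and concentration-effect curves were then fitted and categorized.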
HT1080 IDH1KD tx – HT-1080 IDH1 knockdown cell toxicity (counter line). HT-1080 IDH1 knockdown viability, ATP luminescence, 48 h. Potency, µM (titrated, usually from 46.1 µM), without a hit: at the top dose activity, negative = toxicity, most hits filed as cytotoxic. actives 2% (n = 360,000);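 also: 0% = DMSO wells and -100% = cell-free medium wells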
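Viability of IDH1-knockdown HT-1080 fibrosarcoma cells was assessed by CellTiter-Glo after 48 h at 37 °C with titrated compound; concentration-effect curves were classified by fit quality and response size.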
MCF10A rerep – inducers of DNA re-replication in MCF 10A breast cells; MCF 10A DNA re-replication, Hoechst nuclear intensity, 48 h; actives 2.9% (n = 350,000); AID 624296; Potency, µM (highest dose often 46.1 µM), inactives show top-dose activity, positive = re-replication, hits mostly activators; also: % of control where 0% means no effect; nearly all actives have a fitted effect of over 50% in size
An asterisk follows results filed as active; i = inactive; ? = inconclusive; / = not tested or not shown. Calls follow the shape of the dose curve; as a rule, active = well fitted curve in the direction sought with a large enough effect; inconclusive = small, poorly fitted or top-dose-only effect, or another doubt; inactive = no such curve, though single readings can be large; an effect the other way counts as inactive or inconclusive. Potency is read from the fitted curve at half-maximal effect.

SMILES	KB-V1 cytotox	SW480 rerep	KB-3-1 cytotox	HT1080-NT tox	HT1080 IDH1KD tx	MCF10A rerep
COc1ccc(-c2nc(NC(C)=O)sc2-c2ccccc2)cc1	i	?	i	?	?	23.1µM*
S=C(NCc1ccccc1)C(=S)NCc1ccccc1	i	-3.0%	i	1.2%	-0.4%	0.1%
COc1ccc(N2C(=O)NC3CC2(C)Oc2ccc(Cl)cc23)cc1OC (stereo not given)	?	?	?	-3.1%	-1.5%	?
CC(/C=N/N1CCN(Cc2ccccc2)CC1)=C\c1ccccc1	i	2.8%	i	-20.8%	-26.6%	17.5%
Cc1cc(C(=O)COc2cccnc2[N+](=O)[O-])c(C)n1-c1ccccc1	i	-1.2%	i	-5.6%	?	20.2%
Cc1ccc(C)c(NC(=O)c2ccccc2NS(=O)(=O)c2cc([N+](=O)[O-])ccc2C)c1	i	-14.5%	20.6µM*	10.3µM*	13µM*	14.1%
COc1ccccc1Nc1nc(N)nc(CSc2nc(C)cc(C)n2)n1	13µM*	-3.2%	?	-1.2%	0.3%	4.4%
Cc1cccc(-n2c(N)c(-c3nc4ccccc4n3C)c3nc4ccccc4nc32)c1	i	5.8µM*	i	3.1%	-1.5%	?
O=C(N/N=C/c1ccccc1O)c1cccc2ccccc12	?	?	i	?	9.2µM*	-8.6%
CC(C)(CNS(=O)(=O)c1ccc2c(c1)OCCO2)N1CCOCC1	i	1.7%	i	10.7%	1.8%	1.3%
Cc1nc([N+](=O)[O-])c(Br)n1CC(=O)c1ccc2ccccc2c1	i	?	i	16.4µM*	?	0.651µM*
O=C(Nc1cc(S(=O)(=O)N2CCOCC2)ccc1N1CCOCC1)c1cnccn1	10.3µM*	-3.5%	i	0.3%	-1.6%	4.7%
CCOC(=O)C1CCN(C(=O)NS(=O)(=O)c2ccc(C)cc2)CC1	i	-12.3%	i	10.5%	5.5%	-22.7%
CC[C@H](C)[C@@H](CO)NC(=O)[C@H]1O[C@@H](n2ccc(=O)[nH]c2=O)[C@H](O)[C@@H]1O	i	/	i	19.3%	13.8%	/
N#C/C(=C\c1c(Cl)cccc1Cl)c1nn(-c2ccccc2)c(-n2cccc2)c1C#N	i	-7.3%	i	?	-5.3%	16.4µM*
COCCn1c(-c2cccs2)nc2nc3ccccc3nc21	i	7.31µM*	i	-0.8%	-4.6%	?
Cc1ccc(S(=O)(=O)N2CCN(Cc3noc(CCC(=O)N4CCCCC4)n3)CC2)c(C)c1	i	/	i	/	/	/
O=C(N/N=C/c1ccc([N+](=O)[O-])o1)C1CCCC1	i	25.9%	?	-23.4%	?	9.7%
CCCCNC(=O)C[C@@H]1C[C@@]2(C(=O)OC)CCCCC=C2N(Cc2ccc3c(c2)OCO3)C1=O	?	/	i	-4.3%	2.2%	/
C[C@@H]1CN([C@H](C)CO)C(=O)Cc2cc(NS(=O)(=O)c3cn(C)cn3)ccc2O[C@H]1CN(C)S(=O)(=O)c1ccc(Cl)cc1	i	?	i	0.0%	0.5%	1.4%
CCOC(=O)C1(CC)CC(CSc2nc3ccccc3[nH]2)OC1=O (stereo not given)	i	-0.6%	i	2.6%	1.5%	6.5%
CC(C)N(CC(=O)Nc1ccc(Cl)cc1C(F)(F)F)C(=O)CCl	?	?	i	6.51µM*	6.51µM*	?
O=C(NC(=S)Nc1ccccc1OC(F)F)c1ccc2c(c1)OCO2	i	-1.2%	i	-16.0%	-12.6%	8.7%
Cc1cccc(-c2nc(SCc3cc(=O)c4c(C)cc(C)cc4[nH]3)n[nH]2)c1	i	/	i	/	/	/
Fc1cccc2sc(Nc3nnc(-c4ccccc4)o3)nc12	i	11.5%	?	?	?	23.1µM*
COc1ccccc1OCc1ccc(C(=O)N2CCN(C(=O)c3ccco3)CC2)cc1	5.17µM*	-50.3%	i	12.6%	0.1%	10.7%

Compound activity (PubChem)
